Screening data from PubChem BioAssay.
Sampled rows, rich in hits. Any-hit rate of the full collection: about 2.4%.
Pol iota inh: qHTS for Inhibitors of Polymerase Iota | actives 1% (n = 390,000) | Potency, µM (titrated, usually from 115 µM), actives largely listed as inhibitors | Pol iota fluorescent replication assay, 10 min
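Pol iota at 10 nM preincubated 15 min with compounds at room temperature; reaction started with fluorescent substrate, 50 nM final. Fluorescence read kinetically at 0 and 10 min; buffer-only wells as negative control.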
Pol eta inh-1: qHTS for Inhibitors of Polymerase Eta; Potency, µM (top dose mostly 114 µM), most hits filed as inhibitors; AID 588591, 2011; DNA polymerase eta (Homo sapiens), Q9Y253; recombinant Pol eta, fluorescent DNA replication assay; actives 1.2% (n = 390,000)
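Pol eta at 10 nM preincubated with compounds 15 min at room temperature; reaction started with fluorescent substrate (50 nM final) and read kinetically at 0 and 10 min.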
Pol beta inh: qHTS Assay for Inhibitors of DNA Polymerase Beta; P06746; Pol beta primer extension/strand displacement, fluorescence kinetic; Potency, µM (highest dose often 114 µM), usual class: inhibitors; actives 1.3% (n = 340,000)
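Curves were derived by four-parameter Hill fits of normalized qHTS data. The kinetic fluorescent primer-extension read was taken at 0 and 10 min after 50 nM substrate, following a 15 min room-temperature preincubation of 10 nM enzyme with compounds.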
PGK inhibitor: qHTS Assay to Find Inhibitors of Phosphoglycerate Kinase | Potency, µM (doses to about 57.5 µM), usual class: inhibitors | Phosphoglycerate kinase, glycosomal (Trypanosoma brucei brucei), P07378 | PGK/GAPDH coupled, Kinase-Glo luminescence, 60 min | actives 0.043% (n = 380,000); note: nearly all actives have a fitted effect of over 60% in size
Target sequence (P07378 whole entry, looked up): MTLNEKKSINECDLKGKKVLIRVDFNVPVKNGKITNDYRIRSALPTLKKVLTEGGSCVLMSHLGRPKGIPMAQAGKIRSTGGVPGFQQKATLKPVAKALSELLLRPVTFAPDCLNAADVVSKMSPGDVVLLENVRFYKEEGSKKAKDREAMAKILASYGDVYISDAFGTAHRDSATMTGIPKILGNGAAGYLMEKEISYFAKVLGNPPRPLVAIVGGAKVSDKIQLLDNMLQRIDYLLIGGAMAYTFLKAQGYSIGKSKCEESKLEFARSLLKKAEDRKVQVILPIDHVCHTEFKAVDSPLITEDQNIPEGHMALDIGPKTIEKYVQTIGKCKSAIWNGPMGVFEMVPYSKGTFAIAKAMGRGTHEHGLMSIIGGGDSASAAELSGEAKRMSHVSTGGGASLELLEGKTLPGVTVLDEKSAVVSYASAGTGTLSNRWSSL
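Luminescent ATP detection (Kinase-Glo Plus) follows a 60-minute room-temperature incubation, with wells lacking PGK as controls. Buffer: 100 mM TEA (pH 7.6), 5 mM MgCl2, 0.01% Tween-20. Coupling enzyme GAPDH (100 nM final) supplies unstable 1,3-BPG in-well.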
FEN1 inh: qHTS Assay for the Inhibitors of Human Flap endonuclease 1 (FEN1). Recombinant FEN1 flap cleavage, fluorescence, 15 min. Potency, µM (doses to about 114 µM), most hits filed as inhibitors. actives 0.35% (n = 390,000); note: nearly all actives have a fitted effect of over 65% in size
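Potency values derive from four-parameter Hill fits of normalized qHTS data. The reaction used 10 nM FEN1 preincubated 15 min at room temperature with compound, then 50 nM DNA substrate, read at 0 and 15 min.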
Pol kappa inh-1: qHTS for Inhibitors of Polymerase Kappa; purified Pol kappa, fluorescent DNA synthesis assay, 10 min; Potency, µM (doses to about 107 µM), usual class: inhibitors; actives 0.53% (n = 400,000)
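Enzyme at 10 nM met test compounds for 15 min at room temperature. Substrate addition (50 nM final) began the reaction, which was monitored by fluorescence at 0 and 10 min.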
GALK inh confirm: Confirmation Assay for Inhibitors of Human Galactokinase (GALK); AID 2015, 2009; shares compounds with Pol eta inh-1; actives 70% (n = 150); purified GALK, Kinase-Glo ATP depletion luminescence; Potency, µM (series often up to 115 µM), actives largely listed as inhibitors
Redox cycling: Confirmatory Assay for Inhibitors of Human Galactokinase (GALK): Phenol-HRP redox assay counterscreen; shares compounds with Pol eta inh-1; Potency, µM (series often up to 115 µM), most hits filed as inhibitors; AID 2035, 2009; Phenol red-HRP H2O2 redox cycling, absorbance 600 nm; actives 40% (n = 150)
HEK293 viability: Secondary Assay for Inhibitors of Human Galactokinase (GALK): HEK-293 Cell Viability Assay | shares compounds with Pol eta inh-1 | HEK-293 viability, ATP luminescence (CellTiter-Glo), 24/48 h | Potency, µM (titrated, usually from 46.1 µM), hits mostly inhibitors | actives 10% (n = 170)
Pol kappa inh-2: qHTS for Inhibitors of Polymerase Kappa: Confirmatory Assay for Cherry-picked Compounds | shares compounds with Pol eta inh-1 | Potency, µM, actives largely listed as inhibitors | actives 76% (n = 920) | purified Pol-kappa, fluorescent strand-displacement substrate
Pol eta inh-2: qHTS for Inhibitors of Polymerase Eta: Confirmatory Assay for Cherry-picked Compounds. Pol eta primer extension, TAMRA/BHQ fluorescence, 10 min. shares compounds with Pol eta inh-1. actives 64% (n = 2,600). AID 720502, 2013. Potency, µM, hits mostly inhibitors
Hits are given with their value; 0 = inactive; ? = inconclusive; - = no result shown; [ ] = remark or other dose. Calls come from the whole dose curve; as a rule, active = well fitted curve in the direction sought with a large enough effect; inconclusive = small, poorly fitted or top-dose-only effect, or another doubt; inactive = no such curve, though single readings can be large; an effect the other way counts as inactive or inconclusive.

SMILES | Pol iota inh | Pol eta inh-1 | Pol beta inh | PGK inhibitor | FEN1 inh | Pol kappa inh-1 | Pol eta inh-2 | others
CCOCCCn1c(=N)c(C(=O)NCc2ccco2)cc2c(=O)n3ccccc3nc21 | 0 | 0 | 0 | 0 | 0 | 0 | -
Cc1ccc(Cl)cc1NC(=O)Cn1cc(S(=O)(=O)Cc2ccccc2Cl)c2ccccc21 | 0 | 0 | 0 | 0 | 0 | 0 | -
CCCCCCCCCCCCCCC[C@H](O)[C@@H](N)CO | - | - | - | - | - | 0[19.4 µM] | -
O=C(O)c1cnn(-c2ccccc2)c1-c1ccncc1 | ? | 22µM | ? | 0 | 0 | ? | 60 | Pol kappa inh-2=19
COc1ccc(-c2cc3ccc(O)c(CN4CCCC4)c3oc2=O)cc1OC | 0 | 0 | 0 | 0 | 0 | 0 | -
Cc1c(C(=O)Nc2ccc(S(=O)(=O)Nc3ncccn3)cc2)oc2ccccc12 | ? | 28.2µM | - | 0 | 0 | ? | 42.6
Cc1oc(C(=O)O)cc1COc1ccc2c3c(c(=O)oc2c1)CCC3 | 0 | 17.8µM | 35.5µM | 0 | 0 | ? | ?
Cc1ccc2nc3sc(C(=O)NCc4ccco4)cc3cc2c1 | - | - | - | - | - | - | 76
CNc1ccc(/C=C2\C=Cc3ccccc32)cc1Cl | 0 | - | - | - | 0 | 0 | -
COc1ccc(C(=O)NCC(=O)OCC(=O)Nc2sccc2C#N)cc1OC | 0 | 50µM | ? | 0 | 0 | ? | ?
COc1ccc(Nc2nnc(-c3ccc(C)c(S(N)(=O)=O)c3)c3ccccc23)cc1 | 0 | 0 | ? | 0 | ? | 0 | -
Cc1cc(C)cc(NC(=O)CSc2nc3c([nH]c4ccccc43)c(=O)n2-c2ccc(F)cc2)c1 | 0 | 0 | 0 | 0 | 0 | 0 | -
CN(C)c1ccc(/C=C/c2ccc3cc(N)ccc3n2)cc1 | ? | - | - | - | 0 | 0 | -
Cc1ccccc1NC1=C/C(=N\S(=O)(=O)c2ccc(C(=O)O)cc2)c2ccccc2C1=O | 0.891µM | 5.01µM | 35.5µM | 0 | 50.1µM | 0 | - | GALK inh confirm=8.41µM;Redox cycling=5.3µM;HEK293 viability=25µM
O=C(Nc1ccc(F)cc1F)c1ccc(COc2c(F)c(F)cc(F)c2F)o1 | 0 | 0 | ? | - | 0 | 0 | -
CCC(C)Oc1ccc(/C=C/c2[nH]c(=O)[nH]c(=O)c2[N+](=O)[O-])cc1OC (stereo unspecified) | ? | 0 | 0 | 0 | 0 | 0 | -
C=C1CC[C@@H]2[C@](C)(CCC[C@@]2(C)/C=C/[C@@H](O)C(C)(C)O)[C@H]1CC(=O)NCCS(=O)(=O)O | 0 | 17.8µM | - | 0 | 0 | ? | ?
CC(NC(=O)CN(c1ccc(Cl)cc1Cl)S(=O)(=O)c1ccccc1)c1ccccc1 (stereo unspecified) | 0 | 0 | 0 | 0 | 0 | 0 | -
COc1cc(O)cc2cc3c(c(O)c12)C(=O)CC(C)(O)O3 (stereo unspecified) | ? | 44.7µM | 50.1µM | 0 | ? | ? | ?
COc1ccccc1NC(=O)Cn1c(=O)c(CNc2ccccc2)cc2cc(OC)c(OC)cc21 | 0 | 0 | ? | 0 | 0 | 0 | -
O=C(O)C/C(=C\c1cccc(NC(=O)c2ccccc2Cl)c1)c1nc2ccccc2s1 | 50.1µM | 50.1µM | ? | 0 | 0 | ? | ?
COc1ccccc1CNC(=O)C(CC(C)C)NC(=O)C1CCC(C)CC1 (stereo unspecified) | 0 | 0 | 0 | 0 | 0 | 0 | -
CC(=O)Oc1cc(C(=O)OCC(=O)NC23CC4CC(CC(C4)C2)C3)cc(OC(C)=O)c1OC(C)=O | ? | 3.16µM | - | ? | 14.1µM | 17.8µM | 9.53 | Pol kappa inh-2=8.44
CCN(CC)CCNS(=O)(=O)c1ccc2[nH]cc(C(=O)O)c(=O)c2c1 | ? | 22µM | 18µM | 0 | 0 | ? | 27
CCn1c(SC(C)C(=O)NCc2ccco2)nnc1-c1ccccc1 (stereo unspecified) | ? | - | - | - | ? | 0 | -
SMILES | Pol iota inh | Pol eta inh-1 | Pol beta inh | PGK inhibitor | FEN1 inh | Pol kappa inh-1 | Pol eta inh-2 | others
COc1ccc(OC)c(CCNC(=O)c2ccc3c(=O)[nH]c4c(C(=O)NC(C)C)sc(=S)n4c3c2)c1 | 0 | 15.8µM | 0 | 0 | 0 | 0 | 42.6
CN(C)c1ccc(/C=C/c2nc3ccccc3s2)cc1Cl | 0 | - | - | - | ? | 0 | -
Nc1ccc(C(=O)Nc2ccc3c(O)cc(S(=O)(=O)O)cc3c2)cc1 | ? | 11µM | - | 0 | ? | ? | 76 | Pol kappa inh-2=?
COc1cc(/C=N/NC(=O)CSc2ccccn2)ccc1O | 0 | 0 | ? | 0 | 0 | 0 | -
COc1cccc(OCc2cc(C3Nc4ccccc4C(=O)N3c3ccccc3)ccc2OC)c1 (stereo unspecified) | 0 | - | - | - | 0 | 0 | -
CCOC(=O)c1c(C)[nH]c(C)c1S(=O)(=O)N1CCC(C(=O)Nc2ccc(F)cc2F)CC1 | 0 | 0 | 0 | 0 | 0 | 0 | -
CCCCNC(=O)Cn1c(SCc2ccccc2C)nc2ccncc21 | 0 | - | - | - | 0 | 0 | -
CC(=O)NCCCN(Cc1ccc(Cl)c(Cl)c1)c1ccc(Br)cn1 | 0 | - | - | - | ? | 0 | -
Cc1ccc(OCC(=O)NNC(=O)c2ccc(NC(=O)C3CC3)cc2)c(C)c1 | 0 | 0 | 0 | 0 | 0 | 0 | -
O=c1cc(-c2ccc(Br)cc2)[nH][nH]1 | 0 | 0 | 0 | 0 | 0 | 0 | -
COc1ccc(Br)cc1CNC(=O)c1cc2n(n1)CCCN(Cc1ccc(C)cc1)C2=O | 0 | 0 | 0 | 0 | 0 | 0 | -
CC1C/C(=C/c2ccncc2)C(=O)/C(=C/c2ccncc2)C1 (stereo unspecified) | ? | 31.6µM | 0 | 0 | 0 | 0 | 75.7
